The campaign covered roughly 310,000 compounds. About 1,000 (0.32%) were called active. The list is a sample of the results. Entries with a potency or affinity are not part of this list. Unmarked numbers belong to inactive results. How the calls were made is not given here.
Assay: PhoP regulon inhibitors, Salmonella typhi PhoP promoter GFP reporter, confirmatory (AID 1850);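 further: 0% = induced wells with vehicle and 100% = uninduced wells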
Settings: fluorescence, 4 h, at 50 µM, active compounds read high
`Cc1[nH]nc2c1C(c1ccccc1F)NC2=O` (centres undefined) gave an inhibition of 8.34%. In the case of `COc1cccc(NC(=O)N(CCN(C)C)C(C)c2cccnc2)c1` (centres undefined), the inhibition is reported as 1.53%. In the case of `Cc1ccc(NC(=O)CCn2cnc3ccccc3c2=O)cc1Cl`, the inhibition is reported as 5.48%. Work on `CCOc1ccc(NS(=O)(=O)c2ccc(C(=O)NCC(c3ccc(OC)cc3)N3CCCC3)cc2)cc1` (centres undefined) yielded an inhibition of 4.44%. For `Cc1cccnc1Sc1c([N+](=O)[O-])ncn1C`, the inhibition was -0.07%. In the case of `O=C(Nc1cccnc1)C1CCC(CNS(=O)(=O)c2cccc3nsnc23)CC1` (centres undefined), the inhibition is reported as 8.22%. `CC(=O)c1cc(F)ccc1OCC(=O)N1CCCc2ccccc21` showed an inhibition of 5.07%. `CN1CCN(c2ccccc2NC(=O)c2ccc(N3CCCC3)c([N+](=O)[O-])c2)CC1` showed an inhibition of 20.3%. Compound `O=S(=O)(Cc1ccccc1Cl)NCCc1ccccc1` has an inhibition of 0.01%. In the case of `Cc1nc(NC(=O)c2ccccc2)sc1C`, the inhibition is reported as -2.8%. `CCOC(=O)c1sc(NC(=O)c2ccccc2)cc1C` gave an inhibition of 3.11%. With `Cc1cc(NC(=O)c2ccccc2)cc(NC(=O)c2ccccc2)c1C` the inhibition was 2.54%. `Cc1sc(NC(=O)c2ccccc2)c(C(=O)c2ccccc2)c1C` showed an inhibition of -8.66%. Compound `O=C(CSc1cc([N+](=O)[O-])cc(S(=O)(=O)Cc2ccccc2)c1)NC1CC1` has an inhibition of -3.36%. In the case of `Cc1cccn2c(CNCC3OCCc4ccccc43)c(C(=O)N3CCCCC3)nc12` (centres undefined), the inhibition is reported as 2.24%. `COc1ccc(C(=O)NCCc2cc3ccc(C)c(C)c3[nH]c2=O)cc1OC` showed an inhibition of -4.33%. For `O=C1OCC(CO)(CO)N=C1NNc1ccccc1Cl`, the inhibition was 8.82%. `O=C1OCC(CO)(CO)N=C1NNc1cc(Cl)ccc1Cl` showed an inhibition of 6.11%. Work on `Cc1cc(C)c(NC(=O)C2CCCN2CCO)c(C)c1` (centres undefined) yielded an inhibition of 6.37%. For `NC1=NC2(CCCC2)N=C(Nc2ccccc2)N1`, the inhibition was 0.23%. In the case of `Cc1ccccc1NC1=NC2(CCCC2)N=C(N)N1`, the inhibition is reported as -0.71%. In the case of `Cc1ccc(C)c(NC2=NC3(CCCCC3)N=C(N)N2)c1`, the inhibition is reported as -8.53%. `Cc1cccc(NC2=NC3(CCCCC3)N=C(N)N2)c1C` showed an inhibition of 1.1%. `Cc1ccc(NC2=NC3(CCCCC3)N=C(N)N2)c(C)c1` gave an inhibition of 8.94%. With `COc1ccc(OC)c(NC2=NC3(CCCCC3)N=C(N)N2)c1` the inhibition was -2.55%. In the case of `Cc1cc(C)cc(NC2=NC3(CCCCC3)N=C(N)N2)c1`, the inhibition is reported as 18%. In the case of `COc1ccc(OC)c(NC2=NC3(CCCC3)N=C(N)N2)c1`, the inhibition is reported as -3.8%. In the case of `COc1ccc(S(=O)(=O)N2CCCc3ccccc32)cc1[N+](=O)[O-]`, the inhibition is reported as 1.36%. `Clc1ccc(-c2c[n+]3c(n2-c2ccccc2)SCC3)cc1` showed an inhibition of 22.2%. Compound `CCc1cc2cc(C)ccc2nc1SCC(=O)Nc1cc(C)on1` has an inhibition of -6.66%. Compound `COc1cccc(CNC(=O)CC(NC(=O)c2ccccc2)c2ccccc2)c1` (centres undefined) has an inhibition of -2.43%. For `O=[N+]([O-])c1cc(NCCO)c(N2CCCCCC2)c2nonc12`, the inhibition was -4.05%. `CCCS(=O)(=O)N1CCC(C(=O)NC2CCCC(C)C2C)CC1` (centres undefined) gave an inhibition of 3.41%. `C[C@H](NC(=O)[C@@H]1Cc2ccccc2CN1)C(=O)Nc1ccc2c(c1)OCCO2` showed an inhibition of -6.47%. For `CCc1cccc2c(C(=O)COC(=O)c3ccccc3)c[nH]c12`, the inhibition was -6.08%. Work on `CCc1cccc2c(C(=O)COC(=O)c3ccc(O)cc3)c[nH]c12` yielded an inhibition of -22.3%. For `O=C(c1ccco1)N1CCN(C(=O)C23CC4CC(CC(C4)C2)C3)CC1`, the inhibition was -6.11%. `O=C(O)c1ccc(Nc2nc3ccc(Cl)cc3[nH]2)cc1` showed an inhibition of -11.1%. `O=C(O)c1ccc(-c2nnn(Cc3cccc(C(F)(F)F)c3)n2)cc1` showed an inhibition of 16.4%. `CC1CCC(NC(=O)c2ccc(S(C)(=O)=O)cc2)CC1` (centres undefined) showed an inhibition of -20%. `CCc1ccc(NC(=O)[C@H](C)NC(=O)C2CCN(C(=O)[C@@H](N)C(C)C)CC2)cc1` showed an inhibition of 3.36%. In the case of `CCN1CCN(CCNC(=O)C2CCN(Cc3nc(-c4ccc(Cl)cc4)oc3C)CC2)CC1`, the inhibition is reported as 6.8%. `Cc1oc(-c2cccc(Cl)c2)nc1CN1CCC(C(=O)NC2CC2)CC1` showed an inhibition of -4.63%. `Cc1oc(-c2cccc(Cl)c2)nc1CN1CCC(C(=O)NCC2CCCO2)CC1` (centres undefined) gave an inhibition of 1.34%. For `CCN(CCNC(=O)C1CCN(Cc2nc(-c3ccc(Cl)cc3)oc2C)CC1)c1ccccc1`, the inhibition was 6.02%. Work on `COCCCNC(=O)C(F)(F)C(F)(F)C(=O)NCCCOC` yielded an inhibition of -11.6%. Compound `S=C(NCCc1ccccn1)Nc1ccccc1` has an inhibition of 7.23%. For `Cc1cc(C)c(NC(=O)COc2nncc3ccccc23)c(C)c1`, the inhibition was -9.5%. Compound `Cc1cccc(C)c1NC(=O)C[N+](C)(C)CC(O)COc1cccc2ccccc12` (centres undefined) has an inhibition of -1.2%. `CCn1cc(/C=C/C(=O)c2ccc(O)cc2)c(C)n1` showed an inhibition of 2.07%. Compound `O=c1c2ccccc2nc(-c2ccc([N+](=O)[O-])cc2)n1-c1ccccc1` has an inhibition of -1.83%. `c1ccc2c(c1)C(=NCC1CCCO1)NC2=NCC1CCCO1` (centres undefined) gave an inhibition of -5.37%. Work on `O=S1(=O)NC(=NC2CCCCCC2)c2ccccc21` yielded an inhibition of -8.09%. For `CCOC(=O)[C@@H]1[C@H]2COc3cc(OC)ccc3[C@H]2N2C(=O)N(c3ccc(C(F)(F)F)cc3)C(=O)[C@@]12C`, the inhibition was -14.6%. With `CC(=O)c1c(C)[n+]([O-])c2ccc3c(non3O)c12` the inhibition was 14.6%. Compound `CCOC(=O)c1c(C)[n+]([O-])c2ccc3c(non3O)c12` has an inhibition of -9.19%. For `CCCn1c(SCC(=O)OCc2ccccc2)nc2c1c(=O)n(C)c(=O)n2C`, the inhibition was -3.63%. In the case of `Cc1ccc(S(=O)(=O)N(C)C)cc1NC(=O)COC(=O)/C=C/c1ccc2ccccc2n1`, the inhibition is reported as -5.07%. `CCOc1ccc(NC(=O)C(=O)NCCN2CCN(S(=O)(=O)c3ccccc3)CC2)cc1` gave an inhibition of 3.61%. `O=C1[C@@H]2C(c3cccnc3)=NO[C@@H]2C(=O)N1c1ccc(Br)cc1` gave an inhibition of -5.51%. `COc1cc2cccc(OC)c(=O)c2c(O)c1OC` showed an inhibition of -19.1%. `Oc1cccc2cc3cccc(O)c3c(O)c12` gave an inhibition of 7.19%. Work on `Cc1ccc(S(=O)(=O)NCC2CCC(C(=O)N3CCN(C)CC3)CC2)cc1` (centres undefined) yielded an inhibition of 5.88%. `CC(C)(C)Cc1nnc(NS(=O)(=O)c2ccc([N+](=O)[O-])cc2)s1` gave an inhibition of -2.4%. `OCCNc1nc(N2CCCCC2)nc2ccccc12` showed an inhibition of 4.37%. For `CC(Nc1nc(N2CCN(S(C)(=O)=O)CC2)nc2ccccc12)c1ccccc1` (centres undefined), the inhibition was -4.59%. `CC(Nc1nc(N2CCNCC2)nc2ccccc12)c1ccccc1` (centres undefined) showed an inhibition of 17.9%. For `CC(Nc1nc(-c2ccccc2)nc2ccccc12)c1ccccc1` (centres undefined), the inhibition was 18%. In the case of `CC(C)S(=O)(=O)c1nsc2nc(=O)c(/C=C3\C=Nc4ccccc43)c(N)n12`, the inhibition is reported as -9.31%. For `Cc1occc1C(=O)NNC(=O)Nc1ccc([N+](=O)[O-])cc1`, the inhibition was 0.48%. Compound `CC(C)(Oc1ccc(Cl)cc1)C(=O)NCCN1C(=O)S/C(=C/c2cccnc2)C1=O` has an inhibition of -8.14%. For `O=C(CN1CCN(Cc2ccc3c(c2)OCO3)CC1)Nc1ccc(F)cc1`, the inhibition was 2.19%. Work on `O=C(O)C1C2C=CC(O2)C1C(=O)NCc1ccc2c(c1)OCO2` (centres undefined) yielded an inhibition of 4.49%. For `O=C(O)C(Cc1c[nH]c2ccccc12)NS(=O)(=O)c1ccc2ccccc2c1` (centres undefined), the inhibition was -4.9%.

Reference: PubChem BioAssay AID1850 (Southern Research Specialized Biocontainment Screening …, 2009)
